Compound activity from PubChem BioAssay.
An excerpt weighted towards active compounds, which were near 1.3% of everything screened.
PREPL inhibitor = PREPL enzyme inhibitors, primary screen, biochemical, fluorescence polarization. Prolyl endopeptidase-like (Homo sapiens), Q4J6C6. 320,000 tested, 0.68% active. recombinant PREPL, fluorescence polarization activity-based probe. inhibition, % at 5.96 µM;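 note: 0% = enzyme with DMSO and 100% = wells lacking enzyme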
Target sequence (Q4J6C6 whole entry, looked up): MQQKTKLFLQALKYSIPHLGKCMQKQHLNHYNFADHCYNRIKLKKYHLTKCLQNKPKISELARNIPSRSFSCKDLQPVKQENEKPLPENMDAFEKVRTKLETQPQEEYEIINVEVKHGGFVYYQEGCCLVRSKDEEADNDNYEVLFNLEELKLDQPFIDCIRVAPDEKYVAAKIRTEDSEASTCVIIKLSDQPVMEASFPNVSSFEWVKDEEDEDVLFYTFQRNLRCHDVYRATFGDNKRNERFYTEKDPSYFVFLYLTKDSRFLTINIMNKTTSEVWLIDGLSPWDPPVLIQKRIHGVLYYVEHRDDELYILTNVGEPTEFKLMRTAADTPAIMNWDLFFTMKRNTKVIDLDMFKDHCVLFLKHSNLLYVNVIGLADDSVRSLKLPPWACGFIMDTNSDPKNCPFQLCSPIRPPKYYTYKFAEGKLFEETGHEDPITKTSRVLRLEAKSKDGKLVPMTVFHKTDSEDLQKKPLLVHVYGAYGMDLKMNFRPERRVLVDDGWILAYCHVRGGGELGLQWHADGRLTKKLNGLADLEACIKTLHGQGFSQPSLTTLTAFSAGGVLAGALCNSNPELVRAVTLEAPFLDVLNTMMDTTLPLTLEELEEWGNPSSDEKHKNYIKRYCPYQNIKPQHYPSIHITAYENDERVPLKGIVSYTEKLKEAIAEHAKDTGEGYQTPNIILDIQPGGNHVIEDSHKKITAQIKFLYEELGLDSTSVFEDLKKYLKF
LYPLA2 inh = LYPLA2 inhibitors, primary screen, counter-screen for PME1 inhibitor project, biochemical, fluorescence polarization, FP-Rh probe ABPP; Acyl-protein thioesterase 2 (Homo sapiens), O95372; recombinant LYPLA2; inhibition, % at 5.9 µM; 320,000 tested, 0.38% active;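 active = inhibition above the screen-wide mean plus 3 SD, limit set per campaign, cut at about 26% in these data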;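 note: 0% = LYPLA2 with DMSO and 100% = wells lacking LYPLA2 enzyme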
ZTA counter = counter-screen for EBNA-1 inhibitors: inhibitors of Epstein-Barr virus ZTA. P03206. ZTA-DNA binding, fluorescence polarization. inhibition, % at 11 µM. 320,000 tested, 0.15% active. AID 2234; in the data active = inhibition above about 33%
EBNA-1 inh = EBNA-1 DNA-binding inhibitors, primary screen, biochemical, fluorescence polarization; inhibition, % at 14.8 µM; 300,000 tested, 0.34% active; in the data active = inhibition above about 28%
LYPLA1 inh = LYPLA1 inhibitors, primary screen, counter-screen for PME1 inhibitor project, biochemical, fluorescence polarization, FP-Rh probe ABPP. Acyl-protein thioesterase 1 (Homo sapiens), O75608. recombinant LYPLA1. inhibition, % at 5.9 µM. 320,000 tested, 0.16% active. AID 2174, 2009;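 active = inhibition above the mean of all tested compounds plus 3 SD, set per campaign, cut at about 14% in these data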;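 note: inhibitors block serine hydrolase probe labeling of LYPLA1 so polarization falls; 0% = enzyme with DMSO and 100% = wells lacking LYPLA1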
PREPL confirm = human PREPL enzyme inhibitors, confirmation, biochemical, fluorescence polarization; inhibition, % at 5.96 µM; shares compounds with PREPL inhibitor; recombinant PREPL, fluorescence polarization activity probe; 2,000 tested, 67% active; AID 2803, 2010;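 note: 0% = protein with DMSO and 100% = wells lacking protein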
An asterisk follows results filed as active. Cut-off read from the data, not from the text of the source, unless noted: active = inhibition above about 43%; inactive = the rest.

What do the screens show for `Cc1ccsc1/C=N/Nc1nc2ccccc2s1`?
PREPL inhibitor: 46*; LYPLA2 inh: 0; ZTA counter: 5; EBNA-1 inh: 7; LYPLA1 inh: -2; PREPL confirm: 55*

Results for CCCCCC(=O)Nc1cccc(C2=NOC3(C2)C[C@@H](C(N)=O)N(C(=O)Cc2ccc([N+](=O)[O-])cc2)C3)c1 (stereo partly drawn) ?
PREPL inhibitor: 3; LYPLA2 inh: 3; ZTA counter: -14; EBNA-1 inh: -10; LYPLA1 inh: -3

What do the screens show for `CCCCCCCCCCn1c2c(c(=N)c3c1CCC3)CCC2`?
PREPL inhibitor: 44*; LYPLA2 inh: 21; ZTA counter: -8; EBNA-1 inh: -2; LYPLA1 inh: 4; PREPL confirm: 44*

How did O=c1oc(-c2ccc(O)c(O)c2)cc2cccc(O)c12 do in these assays?
PREPL inhibitor: 67*; PREPL confirm: 38

What do the screens show for `CCOc1ccc(S(=O)(=O)NCCC(=O)Nc2cccc(C(=O)OC)c2)cc1`?
PREPL inhibitor: -1; LYPLA2 inh: 5; ZTA counter: -2; EBNA-1 inh: -4; LYPLA1 inh: 0

What do the screens show for `C=C(C)C1CC=C(C)/C(=N/NC(=O)CNc2ccc(OCC)cc2)C1` (stereo not drawn)?
PREPL inhibitor: 46*; LYPLA2 inh: -1; ZTA counter: -8; EBNA-1 inh: -15; LYPLA1 inh: -3; PREPL confirm: 10

How did NNC(=O)c1oc2nc(-c3ccco3)cc(-c3ccco3)c2c1N do in these assays?
PREPL inhibitor: 47*; LYPLA2 inh: -1; ZTA counter: 11; EBNA-1 inh: 7; LYPLA1 inh: -5; PREPL confirm: 57*

What do the screens show for `Cc1ccc(OCC(=O)Nc2ccc(N3CCN(C(=O)c4ccco4)CC3)cc2)cc1C`?
PREPL inhibitor: 52*; LYPLA2 inh: 9; ZTA counter: 3; EBNA-1 inh: -10; LYPLA1 inh: 1; PREPL confirm: 57*

Results for COc1ccc(/C=C2\SC(=S)N(CCC(=O)Nc3cccc(O)c3)C2=O)cc1OC ?
PREPL inhibitor: -5; LYPLA2 inh: -17; ZTA counter: 11; EBNA-1 inh: 3; LYPLA1 inh: -9

What do the screens show for `COc1ccc(CC(C)N2CCN(c3ccccc3OC)CC2)cc1OC` (stereo not drawn)?
PREPL inhibitor: 10; LYPLA2 inh: 8; ZTA counter: 0; EBNA-1 inh: 13; LYPLA1 inh: 3

What do the screens show for `CC[C@@H](C)[C@@H]1CN([C@@H](CN2CCC[C@H]2CN2C(N)=NC[C@H]2CC(C)C)C(C)C)C(=N)N1CCc1ccc(Cl)c(Cl)c1`?
PREPL inhibitor: 47*; PREPL confirm: 48*

Results for Cc1cc(C)c2c(N)c(-c3nc4ccccc4[nH]3)sc2n1 ?
PREPL inhibitor: 78*; LYPLA2 inh: -5; ZTA counter: 5; EBNA-1 inh: -17; LYPLA1 inh: -2; PREPL confirm: 2

Results for O=C1N[C@@H](c2ccccc2)COC(=O)[C@@H](Cc2ccc(F)cc2)C/C=C\C[C@@H]1CC(=O)N(CCO)Cc1ccccc1 ?
PREPL inhibitor: 52*; PREPL confirm: 41

How did CC(=O)Oc1cc2cccc(OC(C)=O)c(=O)c2c(OC(C)=O)c1OC(C)=O do in these assays?
PREPL inhibitor: 63*; LYPLA2 inh: -1; ZTA counter: -7; EBNA-1 inh: -5; LYPLA1 inh: -4; PREPL confirm: 35

What do the screens show for `CCc1cc(=O)[nH]c(-n2[nH]c(-c3ccccc3)cc2=O)n1`?
PREPL inhibitor: 57*; LYPLA2 inh: 1; ZTA counter: 14; EBNA-1 inh: 12; LYPLA1 inh: -1; PREPL confirm: 2

What do the screens show for `Clc1ccc(-c2csc(=Nc3cccnc3)n2CCCn2ccnc2)cc1Cl`?
PREPL inhibitor: 56*; LYPLA2 inh: 3; ZTA counter: -8; EBNA-1 inh: 0; LYPLA1 inh: 2; PREPL confirm: 58*

Results for CC(C)(CN1CCc2ccccc2C1)NS(=O)(=O)c1ccc(Cl)cc1 ?
PREPL inhibitor: -25; LYPLA2 inh: 1; ZTA counter: -8; EBNA-1 inh: -2; LYPLA1 inh: 1

Results for COC(=O)CCC(=O)OC1(C)C(=O)C2=CN(C(CO)CO)C(c3ccc(OC)cc3)=CC2=C(Br)C1=O (stereo not drawn) ?
PREPL inhibitor: 58*; LYPLA2 inh: -2; ZTA counter: -2; EBNA-1 inh: -4; LYPLA1 inh: 0; PREPL confirm: 40

How did CC(C)[C@H](NC(=O)c1ccc([N+](=O)[O-])cc1Cl)C(=O)N1CCN(C/C=C/c2ccccc2)CC1 do in these assays?
PREPL inhibitor: 47*; PREPL confirm: 39

Results for C[C@H](N)c1nnc(SCC(N)=O)o1 ?
PREPL inhibitor: -7; LYPLA2 inh: 2; ZTA counter: 11; EBNA-1 inh: -3; LYPLA1 inh: 3

Results for CCCCNc1c(-c2ccc(SC(C)CC)cc2)nc2cnccn12 (stereo not drawn) ?
PREPL inhibitor: 59*; PREPL confirm: 55*

What do the screens show for `Cn1ccc2cc(-c3ccc4ncnc(NCc5cccs5)c4c3)ccc21`?
PREPL inhibitor: 50*; PREPL confirm: 41

Results for CC(NC(=O)c1cccs1)c1nnc(SCc2ccc(Cl)cc2Cl)n1C (stereo not drawn) ?
PREPL inhibitor: 43*; LYPLA2 inh: -7; ZTA counter: 9; EBNA-1 inh: 4; LYPLA1 inh: -1; PREPL confirm: 39

How did CCN(CC(=O)NCc1ccc(Cl)cc1)C(=O)c1cccc(S(=O)(=O)Nc2ccc(OC)cc2)c1 do in these assays?
PREPL inhibitor: 1; LYPLA2 inh: 0; ZTA counter: -5; EBNA-1 inh: -3; LYPLA1 inh: 0

How did O=C1OC[C@@H]2CCCN2C(=O)[C@@H](CC(=O)N(CCO)Cc2ccccc2)C/C=C\CC[C@H]1Cc1ccc(F)cc1 do in these assays?
PREPL inhibitor: 44*; PREPL confirm: 30

How did COc1ccc(Cl)cc1NC(=O)CN(C)C(=O)C1CCN(C(=O)Nc2ccccc2)CC1 do in these assays?
PREPL inhibitor: 0; LYPLA2 inh: -4; ZTA counter: 3; LYPLA1 inh: -3

How did COc1ccc(S(=O)(=O)N2CCNC(=O)C2)cc1Br do in these assays?
PREPL inhibitor: 1; LYPLA2 inh: 1; ZTA counter: 3; EBNA-1 inh: -2; LYPLA1 inh: -2

What do the screens show for `CCN(CC)c1ccc(CNc2ccc3c(c2)ncn3C(C)(C)C)cc1`?
PREPL inhibitor: 48*; LYPLA2 inh: 0; ZTA counter: -10; EBNA-1 inh: 1; LYPLA1 inh: 2; PREPL confirm: 18
